MazEF act: increases E. coli MazEF RNase cleavage of RNA; P0AE70; activation, % at 20 µM; FAM/BHQ RNA-DNA oligo cleavage fluorescence, 5 h; 350,000 compounds, 0.32% hits; in the data active = activation above about 50%
Target sequence (P0AE70 whole entry, looked up): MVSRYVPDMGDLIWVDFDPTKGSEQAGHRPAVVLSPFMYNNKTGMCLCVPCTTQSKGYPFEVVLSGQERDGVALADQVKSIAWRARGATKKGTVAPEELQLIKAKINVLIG
DUSP3 inh: DUSP3 (human) phosphatase inhibition; P51452; recombinant VHR phosphatase, pNPP absorbance; inhibition, % at 13.3 µM; 290,000 compounds, 0.52% hits; AID 1654; in the data active = inhibition above about 50%
Target sequence (P51452 whole entry, looked up): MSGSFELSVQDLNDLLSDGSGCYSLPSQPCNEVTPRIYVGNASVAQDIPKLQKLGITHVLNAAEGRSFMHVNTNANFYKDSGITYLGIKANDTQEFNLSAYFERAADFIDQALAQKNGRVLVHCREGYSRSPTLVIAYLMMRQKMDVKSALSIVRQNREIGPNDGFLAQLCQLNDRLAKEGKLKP
Anthrax LF inh2: anthrax lethal factor protease inhibition | P15917 | multiplex microsphere protease cleavage assay, LF | inhibition, % at 10 µM | 360,000 compounds, 0.12% hits; note: plate controls were buffer without enzyme for full effect and enzyme alone for no effect
BoNT-F LC inh: blocks Botulinum neurotoxin F light chain protease; Multiplex microsphere protease cleavage assay, flow cytometry; inhibition, % at 10 µM; 360,000 compounds, 0.22% hits; in the data active = inhibition above about 35%, passing the limit was not always enough; inconclusive = no clear call, values can overlap the other calls; note: plate controls were buffer without enzyme for full effect and enzyme alone for no effect
BoNT-A LC inh2: inhibitors of Botulinum neurotoxin A light chain protease; multiplex microsphere protease substrate cleavage, flow cytometry; inhibition, % at 10 µM; 360,000 compounds, 0.17% hits; AID 588499; note: plate controls were buffer without enzyme for full effect and enzyme alone for no effect
Autofluor counter: compound fluorescence in toxin protease inhibitor counterscreen. compound autofluorescence counterscreen, microsphere flow cytometry; stronger effect = higher value. 360,000 compounds, 3.1% hits. AID 624483. fluorescence intensity (test concentration not listed); in the data active = fluorescence intensity above about 16000; inconclusive = no clear call, values can overlap the other calls
* = called active by the depositor. The list is not random: actives were taken first. Their share in the collection is about 4%. Cut-off read from the data, not from the text of the source, unless noted: active = inhibition above about 30%; inconclusive = no clear call, values can overlap the other calls; inactive = below that.

Results for COc1ccc(NC(=O)COC(=O)c2ccc(-n3nc(C)cc3C)cc2)cc1OC ?
MazEF act: -21; Anthrax LF inh2: -6; BoNT-F LC inh: -1; BoNT-A LC inh2: 1; Autofluor counter: 7822

Results for Cn1c(=O)oc2cc(S(=O)(=O)NC3CCCCCCC3)ccc21 ?
MazEF act: 3; DUSP3 inh: 18; Anthrax LF inh2: -3; BoNT-F LC inh: -2; BoNT-A LC inh2: -1; Autofluor counter: 16482*

What do the screens show for `Cc1ccccc1OCc1nnc(SCc2cc(=O)[nH]c3ccccc23)o1`?
MazEF act: 65*; DUSP3 inh: -18; Anthrax LF inh2: -2; BoNT-F LC inh: -8; BoNT-A LC inh2: -1; Autofluor counter: 8118

How did Cn1cnnc1SCC(=O)Nc1ccc2nc(SCc3ccccc3Cl)sc2c1 do in these assays?
MazEF act: 8; DUSP3 inh: 12; Anthrax LF inh2: -6; BoNT-F LC inh: -14; BoNT-A LC inh2: inconclusive; Autofluor counter: 25037*

Results for O=C(Nc1ccon1)c1cc2c(s1)CCCC2 ?
MazEF act: 7; DUSP3 inh: 6; Anthrax LF inh2: 1; BoNT-F LC inh: 5; BoNT-A LC inh2: inconclusive; Autofluor counter: 22744*

What do the screens show for `COC(=O)c1ccc(/C=N\N2CCN(Cc3ccc(C)cc3)CC2)cc1`?
MazEF act: -6; DUSP3 inh: 15; Anthrax LF inh2: -8; BoNT-F LC inh: -3; BoNT-A LC inh2: inconclusive; Autofluor counter: 16594*

What do the screens show for `CC(O)CNCCCOc1ccccc1OCc1ccccc1` (centres undefined)?
MazEF act: 23; DUSP3 inh: 15; Anthrax LF inh2: 0; BoNT-F LC inh: -3; BoNT-A LC inh2: -1; Autofluor counter: 4409

Results for Cc1ccc(C)c(-n2c(-c3ccc4c(c3)OCO4)n[nH]c2=S)c1 ?
MazEF act: 6; DUSP3 inh: -1; Anthrax LF inh2: -1; BoNT-F LC inh: 1; BoNT-A LC inh2: inconclusive; Autofluor counter: 23573*

Results for O=C(c1ccco1)N1CCN(c2nc(C(F)(F)F)nc3c2nnn3Cc2ccccc2)CC1 ?
MazEF act: -3; DUSP3 inh: 13; Anthrax LF inh2: -6; BoNT-F LC inh: -7; BoNT-A LC inh2: -3; Autofluor counter: 24937*

How did CCn1nc(C)cc1C(=O)N1CCCC(C(=O)c2ccc3ccccc3c2)C1 (centres undefined) do in these assays?
MazEF act: 7; DUSP3 inh: 21; Anthrax LF inh2: -6; BoNT-F LC inh: -1; BoNT-A LC inh2: 1; Autofluor counter: 4460

How did COc1ccc(Cn2c(=O)oc3ccc(C)cc32)cc1OC do in these assays?
MazEF act: 2; DUSP3 inh: 0; Anthrax LF inh2: -1; BoNT-F LC inh: 2; BoNT-A LC inh2: 0; Autofluor counter: 22068*

Results for C/C(=N\Nc1cc(Cl)nc(C)n1)c1ccc(C)cc1 ?
MazEF act: 9; Anthrax LF inh2: -4; BoNT-F LC inh: -8; BoNT-A LC inh2: -6; Autofluor counter: 22065*

Results for O=C(Nc1sc2c(c1C(=O)O)CCCCC2)c1ccccc1 ?
MazEF act: 21; DUSP3 inh: -12; Anthrax LF inh2: -4; BoNT-F LC inh: -3; BoNT-A LC inh2: -2; Autofluor counter: 4582

How did N#CCCN1CCN(C2=NC(=O)C(=C3CCCCC3)S2)CC1 do in these assays?
MazEF act: -1; DUSP3 inh: 1; Anthrax LF inh2: -2; BoNT-F LC inh: 0; BoNT-A LC inh2: 0; Autofluor counter: 22432*

What do the screens show for `COc1cccc(CNC(=O)C2CCN(S(=O)(=O)N3CCCCC3)CC2)c1`?
MazEF act: -5; DUSP3 inh: 14; Anthrax LF inh2: -2; BoNT-F LC inh: -2; BoNT-A LC inh2: -5; Autofluor counter: 21716*

How did Cc1cccc(NC(=O)c2cc(NC(=O)C3CC=CCC3C(=O)O)ccc2N2CCOCC2)c1 (centres undefined) do in these assays?
MazEF act: -4; DUSP3 inh: -5; Anthrax LF inh2: 0; BoNT-F LC inh: -5; BoNT-A LC inh2: -1; Autofluor counter: 23987*

How did COc1cc(NCCCC(C)N)c2ncccc2c1 (centres undefined) do in these assays?
MazEF act: 1; Anthrax LF inh2: -25; BoNT-F LC inh: -48; BoNT-A LC inh2: 0; Autofluor counter: 2363

Results for O=C1CCCC2=C1C1(CCCCC1)N=C(Nc1nc3ccccc3s1)N2 ?
MazEF act: 26; DUSP3 inh: 5; Anthrax LF inh2: -2; BoNT-F LC inh: -2; BoNT-A LC inh2: -2; Autofluor counter: 16571*

What do the screens show for `COCCNc1ncnc2c1ncn2[C@H]1CN(Cc2ccc3c(c2)OCO3)C[C@@H](CO)O1`?
Anthrax LF inh2: 4; BoNT-F LC inh: -4; BoNT-A LC inh2: 0; Autofluor counter: 3862

How did O=C(OCc1cc2ccccc2[nH]c1=O)c1cccc([N+](=O)[O-])c1 do in these assays?
MazEF act: 0; DUSP3 inh: -4; Anthrax LF inh2: -8; BoNT-F LC inh: 0; BoNT-A LC inh2: 1; Autofluor counter: 3616

What do the screens show for `CC1(C)CC2(CC(C)(C(=O)CSc3nc4ccccc4s3)OC2=O)C(=O)O1` (centres undefined)?
MazEF act: -10; DUSP3 inh: 23; Anthrax LF inh2: -2; BoNT-F LC inh: 0; BoNT-A LC inh2: inconclusive; Autofluor counter: 16350*

What do the screens show for `O=C(Nc1ccc(Cl)c([N+](=O)[O-])c1)c1ccc(NCCCN2CCOCC2)c([N+](=O)[O-])c1`?
MazEF act: 12; DUSP3 inh: 29; Anthrax LF inh2: -2; BoNT-F LC inh: -2; BoNT-A LC inh2: 1; Autofluor counter: 23261*

What do the screens show for `CCOCCCNc1nc2c(C)cccn2c(=O)c1/C=C1\SC(=S)N(C(C)CC)C1=O` (centres undefined)?
MazEF act: 603*; DUSP3 inh: 6

What do the screens show for `CC1(C)Cc2c(C#N)c(N3CCN(C(=O)c4ccccc4)CC3)nc(-c3ccco3)c2CS1`?
MazEF act: -1; DUSP3 inh: 4; Anthrax LF inh2: -2; BoNT-F LC inh: 12; BoNT-A LC inh2: 5; Autofluor counter: 3687

What do the screens show for `O=C(Nc1ccc(N2CCOCC2)cc1)c1cc(F)c(F)cc1Cl`?
MazEF act: -10; DUSP3 inh: -4; Anthrax LF inh2: 8; BoNT-F LC inh: 11; BoNT-A LC inh2: 1; Autofluor counter: 2323

What do the screens show for `CCOC(=O)C(=CNc1cc(C)ccc1C)C(=O)OCC`?
MazEF act: 5; DUSP3 inh: 14; Anthrax LF inh2: -3; BoNT-F LC inh: -6; BoNT-A LC inh2: -3; Autofluor counter: 17727*

How did CC(C)c1ccc(NC(=S)NNC(=O)C2CC2)cc1 do in these assays?
MazEF act: -1; DUSP3 inh: 22; Anthrax LF inh2: -4; BoNT-F LC inh: -1; BoNT-A LC inh2: -2; Autofluor counter: 4142

Results for COc1ccc(NC(=O)CN2CCC(C(N)=O)CC2)cc1 ?
MazEF act: 1; DUSP3 inh: 18; Anthrax LF inh2: -6; BoNT-F LC inh: 30; BoNT-A LC inh2: 1; Autofluor counter: 4665

Results for Cn1c(SCC(=O)Nc2ccc3nc(SCC(=O)N4CCCC4)sc3c2)nnc1-c1ccc(N)cc1 ?
MazEF act: 4; DUSP3 inh: 52*; Anthrax LF inh2: -8; BoNT-F LC inh: -1; BoNT-A LC inh2: -1; Autofluor counter: 2361
